Results reported in PubChem BioAssay AID588453 (National Center for Advancing Translational Sciences (NCATS), 2011).
The campaign covered roughly 390,000 compounds. About 4,000 (1%) were called active. Another 4% or so got no clear call; they are omitted. The call rests on the fitted dose curve; in most records, active means well fitted inhibition curve with a large enough effect; inconclusive means small, poorly fitted or top-dose-only effect; inactive means no such curve, though single readings can be large or run the other way. Many of the other results were omitted from the sample, so actives are more common in it than they were.

biological target: Thioredoxin reductase 1, cytoplasmic (Rattus norvegicus) (UniProt O89049); test: qHTS Assay for Inhibitors of Mammalian Selenoprotein Thioredoxin Reductase 1 (TrxR1): qHTS; conditions: recombinant rTrxR1, NADPH fluorescence consumption, selenite substrate; series mostly up to 114 µM; activity change, negative = inhibition: at the top concentration; further: nearly all actives have a fitted effect of over 65% in size
Excerpt: The selenoprotein thioredoxin reductase (TrxR; EC 1.8.1.9) is a FAD containing homodimeric pyridine nucleotide-disulfide oxidoreductase with many cellular roles. Together with NADPH and its prime substrate thioredoxin (Trx), the enzyme forms the core of the Trx system. The mammalian Trx system exerts a wide spectrum of functions including redox regulation, antioxidant defense, regulation of transcription factors as well as support of cell growth and replication. Many of these functions involve the reduction of Trx, which may subsequently reduce a number of different substrates including ribonucleotide reductase, peroxiredoxins or NFkB. Mammalian TrxR itself also has a broad substrate specificity, reducing both protein and non-protein substrates, including low molecular weight compounds such as dehydroascorbate, lipoic acid, ubiquinone, and juglone. In addition, several drugs in clinical use for anticancer treatment are indeed known to target TrxR1.
This BioAssay is a validation of an NADPH fluorescence-based, dual-purpose qHTS rTrxR1 assay designed to find potential inhibitors and substrates of rTrxR1. For this particular BioAssay, actives are potential inhibitors. See related BioAssay for substrate data deposition.
NIH Molecular Libraries Probe Production Network [MLPCN]
NIH Chemical Genomics Center [NCGC]
Assay Provider: Elias Arner, Karolinska Institute
Assay protocol: 2 uL of reagents (buffer in column 4 as negative control and 90 nM rTrxR1 in columns 1-3 and 5-48) were dispensed into Greiner black solid-bottom 1,536-well assay plates, followed by 1 uL of NADPH (400 uM final concentration) to each well. The plates were centrifuged at 1000 rpm for 15 seconds and subsequently incubated for 5 min at room temperature (~22 deg C) to allow for rTrxR1 reduction. Compounds (23 nL) were then transferred via Kalypsys pin tool equipped with 1536-pin array (10 nL slotted pins, V&P Scientific, San Diego, CA). In addition, a duplicate 2-fold serial dilution of the control compounds auranofin, a known gold-based TrxR1 inhibitor, and juglone (5-hydroxy-1,4-naphthoquinone), a natural TrxR1 substrate, were pin-transferred to columns 2 and 3, respectively. After incubation for 15 min at room temperature (~22 deg C), 1 uL of selenite (400 uM final concentration) were dispensed to each well. The plate was immediately transferred to a ViewLux high-throughput CCD imager (PerkinElmer), wherein kinetic measurements of NADPH fluorescence (Ex 340 nm, Em 450 nm) were acquired (8 minute kinetic read, see Table 1). Read 1 was utilized to assess the capacity of a compound to serve as an rTrxR1 substrate, i.e. a decrease in NADPH fluorescence compared to the no-compound background is an indication of a substrate behavior for that particular compound. For inhibitory activity of a compound, delta values, computed as the difference in fluorescence intensity between the first and last reads of an 8-minute time kinetic window, were used. All reagents were diluted in an assay buffer consisting of 50 mM Tris-HCl, pH 7.5, 2 mM EDTA, and 0.01% Tween-20.
Throughout the screen, reagent bottle and all liquid lines were made light-tight to minimize reagent degradation. All screening operations were performed on a fully integrated robotic system (Kalypsys, San Diego, CA) containing one RX-130 and two RX-90 anthropomorphic robotic arms (Staubli, Duncan, SC). Library plates were screened starting from the lowest and proceeding to the highest concentration, and a 'double-pinning' step of the highest concentration was required to access higher concentrations of compounds. Vehicle-only plates, with DMSO being pin-transferred to the columns 5-48, were inserted uniformly at the beginning and the end of each library in order to monitor and record any shifts in the background, which can be affected by reagent dispensers or loss in enzyme activity over time. […]
On the % scale 0 is the no-effect control and ±100 the full control effect; potency means the concentration at half of the fitted maximal effect.

Chain of Thioredoxin reductase 1, cytoplasmic (Rattus norvegicus) (O89049 whole entry, looked up): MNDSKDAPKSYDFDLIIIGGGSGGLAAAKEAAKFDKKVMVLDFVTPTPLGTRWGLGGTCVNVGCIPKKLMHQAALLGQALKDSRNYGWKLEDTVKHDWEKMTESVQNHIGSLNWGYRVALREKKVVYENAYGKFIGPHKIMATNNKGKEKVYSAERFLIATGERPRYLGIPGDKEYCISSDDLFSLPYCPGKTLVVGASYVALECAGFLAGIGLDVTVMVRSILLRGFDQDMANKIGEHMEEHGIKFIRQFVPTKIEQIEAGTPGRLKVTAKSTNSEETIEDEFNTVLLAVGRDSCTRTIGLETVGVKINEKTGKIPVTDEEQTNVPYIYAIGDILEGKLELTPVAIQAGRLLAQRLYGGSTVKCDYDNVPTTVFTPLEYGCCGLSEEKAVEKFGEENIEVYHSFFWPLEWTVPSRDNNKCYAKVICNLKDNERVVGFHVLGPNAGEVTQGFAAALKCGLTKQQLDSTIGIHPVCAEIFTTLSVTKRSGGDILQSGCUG

Activity change, negative = inhibition, inactive:
O=C(Nc1ccc(Cl)cc1)c1cnn2c1NC(=C1CC1)C=C2C(F)F 11.1%
COc1cccc(N2CC(NC(=O)/C=C\c3ccccc3)CC2=O)c1 (stereo not drawn) 9.26% [at 57.1 µM]
COC1=CC(=O)OC(c2ccc(OC)cc2)C1 (stereo not drawn) 9.46%
COc1cc2nc(N3CCCN(C)CC3)nc(NC(C)C)c2cc1OC -9.03%
CCCCNC(=O)CN1C(=O)NC(Cc2ccccc2)(Cc2ccccc2)C1=O -6.76%
COc1ccc(NC(=O)C(c2ccccc2)N2Cc3ccccc3C2=O)cc1 (stereo not drawn) 31.3% [at 57.1 µM]
COc1ccccc1CNC(=O)CS(=O)(=O)c1cccc2nsnc12 5.68% [at 57.1 µM]
CCOC(=O)c1c(NC(=O)c2cc(CC)on2)sc(C(C)=O)c1C 1.81%
COc1ccc(-c2nc3c(c(SCC(=O)Nc4ccc(C(=O)O)cc4)n2)Cc2ccccc2O3)cc1 14.2%
COc1ccc(CCN2C(=O)C3CC=C(C)CC3C2=O)cc1OC (stereo not drawn) 20.2%
O=C(NC(Cc1ccccc1)C(=O)O)/C(=C\c1ccccc1)NC(=O)c1ccco1 (stereo not drawn) 12.3% [at 57.1 µM]
CN(C)S(=O)(=O)c1ccc(C(=O)N(Cc2cccnc2)c2nc3c(F)cc(F)cc3s2)cc1 1.57% [at 57.1 µM]
CN1CCN(C2(CNC(=O)COc3ccc(C(C)(C)C)cc3)CCCCC2)CC1 18.5%
COC(=O)C(CC(=O)Nc1cc(C)ccc1C)Nc1ccccc1OC (stereo not drawn) 17.6%
COc1ccc(C)cc1-n1c(-c2ccc(C)cc2)cc2c1CC(C)(C)CC2=O 19%
O=C(Cn1ncn2nc(-c3cccs3)cc2c1=O)NCc1cccc(Br)c1 17.3%
Cc1nnc(SCCCCSc2nnc(C)c(=O)[nH]2)[nH]c1=O 12.5% [at 11.4 µM]
CCOC(=O)N1CCc2c(sc(NCc3cccc(F)c3)c2C(=O)Nc2ccccc2OCC)C1 10.3% [at 57.1 µM]
CCOc1ccc(NC(=O)CN(Cc2ccccc2)S(=O)(=O)c2ccc(Cl)cc2)cc1 4.4%
O=C(c1ccc(Br)cc1)N(Cc1cccs1)c1ccc(F)cc1 14.5%
O=C(Nc1ccccc1Cl)N1CCC(CN2CCCC2)CC1 -6.79%
COc1cc2ccccc2cc1C(=O)Nc1cccc(-c2nc3ccccc3o2)c1 19.9%
Cc1ccccc1CN1CCC(CNC(=O)c2c(C)oc3ncnc(N4CCCCC4)c23)CC1 16.4%
CN(C)c1nc(N)nc(CSc2ccccn2)n1 10.2%
CCCCNc1ccc(-c2nc(-c3ccncc3)no2)cc1[N+](=O)[O-] -3.02%
C=CC1=C(C(=O)O)N2C(=O)[C@@H](NC(=O)/C(=N/OCC(=O)O)c3csc(N)n3)[C@H]2SC1 -2.23%
COc1ccc2c(c1)CCc1c(C(=O)Nc3cc(C)ccc3O)noc1-2 24%
CCOC(=O)c1c(NC(=O)CSc2cn(CCNC(=O)c3cccc(C(F)(F)F)c3)c3ccccc23)sc2c1CCC2 16.1% [at 11.4 µM]
CN1C(=O)c2ccccc2Sc2ccc(NC(=O)Cc3ccc(Cl)cc3)cc21 -21.1% [at 57.1 µM]
C=C1CCN(C(CC(C)C)C(=O)N2CCOCC2)S(=O)(=O)c2ccccc21 (stereo not drawn) -0.716%
CCc1nn(CC(=O)Nc2cccc(C)c2C)c(=O)c2cc3sccc3n12 12.2%
COc1ccc(-c2nc3scc(CCNS(=O)(=O)c4cc(F)ccc4OC)n3n2)cc1OC 12.3% [at 57.1 µM]
CCOC(=O)C1=C(NC(=S)NC(=O)c2ccccc2)c2ccccc2CC1(C)C -24.4%
CN(N=O)c1ccc(C=C2c3ccccc3-c3ccccc32)cc1 11.1%
COc1ccc(C2C(=O)N(C3CCCCCC3)CC(=O)N2CCc2ccc(Cl)cc2)cc1OC (stereo not drawn) 23.7% [at 57.1 µM]
Cc1cccc(C(=O)O)c1[N+](=O)[O-] 23.2%
COCCNC(=O)CSc1nc(-c2ccccc2)[nH]c1-c1ccc(C)cc1 13.8%
COc1cc(-c2cc3n(C)c(C)c(CCC(=O)Nc4ccc(F)cc4)c(=O)n3n2)cc(OC)c1OC 41.7% [at 57.1 µM]
Cc1cc(F)ccc1NS(=O)(=O)c1ccc(-n2cccn2)cc1 24.6%

Potency, active:
Cc1ccc(CNC(=O)C2(C(F)(F)F)C/C(=C\Cc3ccccc3)CCCO2)o1 (stereo not drawn) 28.2 µM
Cc1ccccc1CN1C[C@@H]2C[C@@H](c3cn(C)nc3-c3ccccc3)N3CCC[C@@]23C1=O 44.7 µM
O=C1/C(=C\c2ccc(O)cc2)CCC1CNc1ccc(Cl)cc1 (stereo not drawn) 22.4 µM
Cc1ccc(SC(=O)COc2ccc(C)c(C)c2)cc1 8.91 µM
Oc1ccc(CNc2ccccc2O)cc1 7.94 µM
O=C(CCS(=O)(=O)c1ccccc1)N(Cc1cccnc1)c1nc2c(F)cccc2s1 3.98 µM
Cc1ccccc1C(CC(=O)c1cccs1)C(C#N)C#N (stereo not drawn) 10 µM
O=C(CC(n1cncn1)C(Cl)(Cl)Cl)c1ccc([N+](=O)[O-])cc1 (stereo not drawn) 3.55 µM

Potency, inactive:
N#Cc1cccc(CN2CCC(=O)N(CCO)CC2)c1
